Results taken from PubChem BioAssay AID1159580 (chemical genetic matrix, 2015).
The campaign covered roughly 5,500 compounds. About 2,000 (36%) were called active. Not shown: some 18% with an inconclusive outcome. Cut-off read from the data, not from the text of the source: active = normalized growth mostly below about 0.91 (no sharp cut-off); inconclusive = no clear call, values can overlap the other calls; inactive = mostly above about 0.92. Some of the results follow.

Assay: chemical genetic growth profiling, strain panel (AID 1159580);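 note: tested at 20 µM; growth read once vehicle control cultures reached saturation at 30 °C; 1 = growth at the plate median or of vehicle wells; lower values mean less growth of the strain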
Conditions: growth OD
[1] = S. cerevisiae deletion strains, locus YAL040C, strain CLN3, active compounds read low
[2] = S. cerevisiae deletion strains, locus YCL061C, strain MRC1 (second series), active compounds read low
[3] = S. cerevisiae deletion strains, locus YDR363W, strain ESC2, active compounds read low
[4] = S. cerevisiae deletion strains, locus YER002W, strain NOP16, active compounds read low
[5] = S. cerevisiae deletion strains, locus YGR078C, strain PAC10, active compounds read low
[6] = S. cerevisiae deletion strains, locus YJR075W, strain HOC1, active compounds read low
[7] = S. cerevisiae deletion strains, locus YMR307W, strain GAS1, active compounds read low
[8] = S. cerevisiae deletion strains, locus YNL128W, strain TEP1, active compounds read low
[9] = S. cerevisiae deletion strains, locus YNL153C, strain GIM3, active compounds read low
[10] = S. cerevisiae deletion strains, locus YNL175C, strain NOP13, active compounds read low
[11] = S. cerevisiae deletion strains, locus YNL197C, strain WHI3, active compounds read low
[12] = S. cerevisiae deletion strains, locus YNL224C, strain SQS1, active compounds read low
[13] = S. cerevisiae deletion strains, locus YOR083W, strain WHI5 (second series), active compounds read low
[14] = S. cerevisiae deletion strains, locus YPL241C, strain CIN2, active compounds read low
[15] = S. cerevisiae deletion strains, locus YMR263W, strain SAP30, active compounds read low
[16] = S. cerevisiae deletion strains, locus YHR030C, strain SLT2, active compounds read low
[17] = S. cerevisiae deletion strains, locus YJL095W, strain BCK1, active compounds read low

Measured: normalized growth

O=C(O)CNC(=O)C(CS)Cc1ccccc1 (stereo not drawn)
inactive: S. cerevisiae deletion strains, locus YAL013W, strain DEP1, active compounds read low 1.01 | [1] 1.05 | [2] 1 | [3] 1.01 | [4] 0.994 | [5] 1.01 | [6] 0.996 | [7] 1 | [8] 1.02 | [9] 1.07 | [10] 1.01 | [11] 0.967 | [12] 1 | S. cerevisiae deletion strains, locus YNL322C, strain KRE1, active compounds read low 0.995 | [13] 1.04 | S. cerevisiae deletion strains, locus YPL055C, strain LGE1, active compounds read low 1.01 | [14] 1.01

CC(=O)SC1CC2=CC(=O)CC[C@]2(C)C2CC[C@@]3(C)C(CC[C@@]34CCC(=O)O4)C12 (stereo partly drawn)
inactive: [1] 0.996 | [2] 1 | S. cerevisiae deletion strains, locus YDR150W, strain NUM1, active compounds read low 1.01 | [3] 1 | [4] 0.982 | [5] 1.01 | S. cerevisiae deletion strains, locus YGR229C, strain SMI1, active compounds read low 1.01 | [6] 1.01 | [15] 0.99 | [7] 1.03 | [8] 0.986 | [10] 1.01 | [11] 0.999 | [12] 1 | [13] 1.01 | [14] 1.01

CC(=O)O[C@@H]1CC2C(C)(C)C(=O)[C@@H]3O[C@@H]3[C@]2(C)C2CC[C@]3(C)C(=CC(=O)O[C@H]3c3ccoc3)[C@@]21C (stereo partly drawn)
inactive: S. cerevisiae deletion strains, locus YBR021W, strain FUR4, active compounds read low 0.995 | S. cerevisiae deletion strains, locus YBR229C, strain ROT2, active compounds read low 0.94 | S. cerevisiae deletion strains, locus YCL029C, strain bik1, active compounds read low 0.967 | S. cerevisiae deletion strains, locus YDL035C, strain GPR1, active compounds read low 0.958 | S. cerevisiae deletion strains, locus YDL074C, strain BRE1, active compounds read low 0.989 | S. cerevisiae deletion strains, locus YDL101C, strain DUN1, active compounds read low 0.994 | S. cerevisiae deletion strains, locus YDL134C, strain PPH21, active compounds read low 0.988 | S. cerevisiae deletion strains, locus YDL185W, strain tfp1, active compounds read low 0.964 | S. cerevisiae deletion strains, locus YDL192W, strain arf1, active compounds read low 0.976 | S. cerevisiae deletion strains, locus YDR101C, strain arx1, active compounds read low 0.975 | S. cerevisiae deletion strains, locus YDR162C, strain NBP2, active compounds read low 0.98 | S. cerevisiae deletion strains, locus YDR318W, strain mcm21, active compounds read low 0.995 | S. cerevisiae deletion strains, locus YDR388W, active compounds read low 0.999 | S. cerevisiae deletion strains, locus YDR502C, strain sam2, active compounds read low 1.01 | S. cerevisiae deletion strains, locus YEL061C, strain CIN8, active compounds read low 0.979 | S. cerevisiae deletion strains, locus YER110C, active compounds read low 0.975 | S. cerevisiae deletion strains, locus YER155C, strain BEM2, active compounds read low 0.998 | S. cerevisiae deletion strains, locus YER167W, strain BCK2, active compounds read low 0.981 | S. cerevisiae deletion strains, locus YGL078C, strain dbp3, active compounds read low 1.01 | S. cerevisiae deletion strains, locus YGL086W, strain mad1, active compounds read low 0.99 | S. cerevisiae deletion strains, locus YGL248W, strain PDE1, active compounds read low 1.01 | [5] 1.01 | S. cerevisiae deletion strains, locus YGR135W, strain pre9, active compounds read low 1.07 | S. cerevisiae deletion strains, locus YGR252W, strain gcn5, active compounds read low 0.997 | [16] 0.989 | S. cerevisiae deletion strains, locus YHR079C, strain IRE1 (second series), active compounds read low 0.985 | S. cerevisiae deletion strains, locus YHR094C, strain hxt1, active compounds read low 0.981 | S. cerevisiae deletion strains, locus YHR129C, strain ARP1, active compounds read low 0.988 | S. cerevisiae deletion strains, locus YHR200W, strain rpn10, active compounds read low 0.985 | S. cerevisiae deletion strains, locus YIL066C, strain RNR3, active compounds read low 0.948 | S. cerevisiae deletion strains, locus YIL073C, strain SPO22, active compounds read low 0.956 | S. cerevisiae deletion strains, locus YIL125W, strain kgd1, active compounds read low 0.987 | S. cerevisiae deletion strains, locus YIR030C, strain dcg1, active compounds read low 0.99 | [17] 1.04 | S. cerevisiae deletion strains, locus YJL134W, strain LCB3, active compounds read low 0.982 | S. cerevisiae deletion strains, locus YJL168C, strain set2, active compounds read low 0.996 | S. cerevisiae deletion strains, locus YJL187C, strain SWE1 (second series), active compounds read low 1.01 | S. cerevisiae deletion strains, locus YJR043C, strain POL32, active compounds read low 0.96 | [6] 1 | S. cerevisiae deletion strains, locus YKL009W, strain mrt4, active compounds read low 0.976 | S. cerevisiae deletion strains, locus YKL068W, active compounds read low 0.986 | S. cerevisiae deletion strains, locus YKL085W, strain MDH1 (second series), active compounds read low 0.996 | S. cerevisiae deletion strains, locus YKL085W, strain MDH1, active compounds read low 0.996 | S. cerevisiae deletion strains, locus YKR001C, strain vps1, active compounds read low 0.971 | S. cerevisiae deletion strains, locus YLR039C, strain RIC1, active compounds read low 0.99 | S. cerevisiae deletion strains, locus YLR058C, strain SHM2, active compounds read low 0.974 | S. cerevisiae deletion strains, locus YLR102C, strain apc9, active compounds read low 0.981 | S. cerevisiae deletion strains, locus YLR262C, strain YPT6, active compounds read low 0.963 | S. cerevisiae deletion strains, locus YLR268W, strain sec22, active compounds read low 0.948 | S. cerevisiae deletion strains, locus YLR330W, strain CHS5, active compounds read low 0.988 | S. cerevisiae deletion strains, locus YLR371W, strain rom2, active compounds read low 0.979 | S. cerevisiae deletion strains, locus YLR418C, strain cdc73, active compounds read low 0.993 | S. cerevisiae deletion strains, locus YML016C, strain PPZ1, active compounds read low 0.972 | S. cerevisiae deletion strains, locus YML032C, strain rad52, active compounds read low 0.962 | S. cerevisiae deletion strains, locus YML124C, strain tub3, active compounds read low 0.991 | S. cerevisiae deletion strains, locus YMR078C, strain ctf18, active compounds read low 0.993 | S. cerevisiae deletion strains, locus YMR223W, strain ubp8, active compounds read low 1 | [15] 1.01 | [7] 0.999 | S. cerevisiae deletion strains, locus YNL067W, strain RPL9B, active compounds read low 1.03 | [8] 0.948 | [9] 1.02 | S. cerevisiae deletion strains, locus YNL233W, strain BNI4, active compounds read low 1.03 | S. cerevisiae deletion strains, locus YNL250W, strain rad50, active compounds read low 1.01 | S. cerevisiae deletion strains, locus YNL271C, strain bni1, active compounds read low 0.999 | S. cerevisiae deletion strains, locus YNL298W, strain CLA4, active compounds read low 0.995 | S. cerevisiae deletion strains, locus YNL307C, strain MCK1, active compounds read low 0.987 | S. cerevisiae deletion strains, locus YNR052C, strain pop2, active compounds read low 1.04 | S. cerevisiae deletion strains, locus YOL012C, strain htz1 0.875 | S. cerevisiae deletion strains, locus YOL147C, strain pex11, active compounds read low 0.993 | S. cerevisiae deletion strains, locus YOR061W, strain CKA2, active compounds read low 0.936 | S. cerevisiae deletion strains, locus YOR069W, strain VPS5, active compounds read low 0.995 | S. cerevisiae deletion strains, locus YOR136W, strain idh2, active compounds read low 0.99 | S. cerevisiae deletion strains, locus YOR144C, strain elg1, active compounds read low 0.988 | S. cerevisiae deletion strains, locus YOR184W, strain ser1, active compounds read low 0.963 | S. cerevisiae deletion strains, locus YOR316C, strain cot1, active compounds read low 0.986 | S. cerevisiae deletion strains, locus YPR119W, strain clb2, active compounds read low 0.993 | S. cerevisiae deletion strains, locus YPR141C, strain kar3, active compounds read low 0.989 | S. cerevisiae deletion strains, locus YPR163C, strain tif3, active compounds read low 0.982 | S. cerevisiae deletion strains, locus YPR167C, strain met16, active compounds read low 0.999 | S. cerevisiae deletion strains, strain wtn01, active compounds read low 0.96 | S. cerevisiae strains, strain wild type, active compounds read low 0.973

C[C@]12CCC3C(CC[C@H]4C[C@H](O)CC[C@]34C)C1CCC2=O (stereo partly drawn)
inactive: S. cerevisiae deletion strains, locus YLR113W, strain HOG1, active compounds read low 0.912 | S. cerevisiae deletion strains, locus YNL183C, strain NPR1, active compounds read low 0.837 | S. cerevisiae deletion strains, locus YOR231W, strain MKK1, active compounds read low 0.861 | S. cerevisiae deletion strains, locus YPL256C, strain CLN2, active compounds read low 0.853
active: [16] 0.63 | S. cerevisiae deletion strains, locus YHR079C, strain IRE1, active compounds read low 0.831 | [17] 0.736 | S. cerevisiae deletion strains, locus YJR066W, strain TOR1, active compounds read low 0.815
